The nature of assay [1]: Drug repurposing screens with cells derived from glioblastoma tumor samples (AID 1345199). Also: nearly all actives have a fitted effect of over 40% in size. Particulars: GBM patient neurospheres viability, ATP luminescence, 48 h. The method in brief:
(§1)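 Four patient lines of CD133+ GBM neurospheres were screened at several concentrations; hits were retested in those lines plus three slower-growing GBM lines, using 48-hour treatment and ATP-based viability.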

Assay [2] deals with astro (control astrocytes). The assay is described as above. Particulars: viability, ATP luminescence, 48 h; series mostly up to 45.9 µM. Put shortly: as §1
Setting [3] is: at 45.9 µM (top of the series), tumour line B.
Where [4] appears, read: at 45.9 µM (top of the series), tumour line D.
Setting [5] is: at 46.1 µM (top of the series), tumour line C.
[6] abbreviates: at 46 µM (top of the series), tumour line A.
[7] abbreviates: at 20 µM (top of the series), tumour line C.
Where [8] appears, read: at 21.2 µM (top of the series), tumour line B.
Where [9] appears, read: at 21.2 µM (top of the series), tumour line D.
Where [10] appears, read: at 21.3 µM (top of the series), tumour line A.

Inconclusive results are not listed. A number with no mark means an inactive call. Calls of active or inactive are those of the source. Calls follow the shape of the dose curve; as a rule, active = well fitted inhibition curve with a large enough effect; inconclusive = small, poorly fitted or top-dose-only effect; inactive = flat fitted curve, though single readings scatter.
% is scaled to controls: 0 for no effect and ±100 for the full control effect; potency is read from the fitted curve at half-maximal effect.

As for `Oc1ccc(Cl)c2c1CCC2`, the values for the activity, negative = cell killing in assay [1] (setting [3]), in assay [1] (setting [4]) and in assay [1] (setting [5]) were -12.8%, -3.41% and -12.7%, respectively.

Regarding `C[C@H](N)C(=O)N[C@@H](C)P(=O)(O)O`, the activity, negative = cell killing in assay [1] (setting [3]) is -6.14%; in assay [1] (setting [4]), -11.2%; in assay [1] (setting [6]), -15.6%; in assay [1] (setting [5]) it was -19.1%.

Consider `N[C@H](CC(=O)O)C(=O)O`, for which the activity, negative = cell killing is 13.2% in assay [1] (setting [3]), 11.3% in assay [1] (setting [4]), 11.8% in assay [1] (setting [6]) and -1.3% in assay [1] (setting [5]).

On to `COc1cc(C)c(/C=C/C(C)=C/C=C/C(C)=C/C(=O)O)c(C)c1C`, for which the values for the activity, negative = cell killing in assay [1] (setting [3]), in assay [1] (setting [4]) and in assay [1] (setting [5]) were -16.3%, 8.72% and -9.52%, respectively.

On to `CCC(=O)OC(OP(=O)(CCCCc1ccccc1)CC(=O)N1C[C@H](C2CCCCC2)C[C@H]1C(=O)O)C(C)C` (stereo partly drawn), for which the activity, negative = cell killing in assay [1] (setting [3]) is -7.98%; in assay [1] (setting [4]) it was -19.4%; in assay [1] (setting [6]), -12.6%; in assay [1] (setting [5]) it was -19%.

Consider `Nc1nc(=O)n([C@@H]2CS[C@H](CO)O2)cc1F`, for which the activity, negative = cell killing in assay [1] (setting [3]) is -1.96%; in assay [1] (setting [4]), -4.58%; in assay [1] (setting [6]) it was -12.2%; in assay [1] (setting [5]) it was 2.71%.

Take `C[C@@H]1NC(=O)[C@@H](N)CNC(=O)[C@H](C2CCNC(N)=N2)NC(=O)/C(=C/NC(N)=O)NC(=O)[C@H](CNC(=O)C[C@@H](N)CCCN)NC1=O` (stereo partly drawn): the activity, negative = cell killing in assay [1] (setting [7]) was 24.6%; in assay [1] (setting [8]), -11.2%; in assay [1] (setting [9]), -13.8%; in assay [1] (setting [3]) it was -12.9%; in assay [1] (setting [4]), -1.47%; in assay [1] (setting [5]), -18.8%. The Potency entry in assay [2] is “inactive”.

Turning to `CO[C@H]1C[C@H](O[C@H]2[C@H](C)[C@@H](O[C@@H]3O[C@H](C)C[C@H](N(C)C)[C@H]3O)[C@@H](C)C[C@]3(CO3)C(=O)[C@H](C)[C@@H](O)[C@@H](C)[C@@H](C)OC(=O)[C@@H]2C)O[C@@H](C)[C@@H]1O`, the activity, negative = cell killing in assay [1] (setting [7]) was -8.16%; in assay [1] (setting [8]), -0.194%; in assay [1] (setting [9]), -29.4%; in assay [1] (setting [10]) it was -24%.

Turning to `O=C(OCc1ccccc1)c1cccnc1`, the activity, negative = cell killing in assay [1] (setting [3]) is -17.7%; in assay [1] (setting [4]), -1.76%; in assay [1] (setting [6]), -18.6%; in assay [1] (setting [5]), 7.49%.

As to `CNCC(O)c1ccc(OC(=O)C(C)(C)C)c(OC(=O)C(C)(C)C)c1` (stereo not drawn), the activity, negative = cell killing was 5.42% in assay [1] (setting [7]), -16.5% in assay [1] (setting [8]), -22.8% in assay [1] (setting [9]) and -18% in assay [1] (setting [10]). The Potency entry in assay [2] was “inactive”.

For `CC(CC=O)CCCC(C)(C)O` (stereo not drawn), the activity, negative = cell killing in assay [1] (setting [3]) was -11.5%; in assay [1] (setting [4]), -18.7%; in assay [1] (setting [6]) it was -27.2%; in assay [1] (setting [5]) it was -24.1%. The Potency entry in assay [2] was “inactive”.

As for `O=C(OC[C@H]1O[C@@H](OC(=O)c2cc(O)c(O)c(OC(=O)c3cc(O)c(O)c(O)c3)c2)[C@H](OC(=O)c2cc(O)c(O)c(OC(=O)c3cc(O)c(O)c(O)c3)c2)[C@@H](OC(=O)c2cc(O)c(O)c(OC(=O)c3cc(O)c(O)c(O)c3)c2)[C@@H]1OC(=O)c1cc(O)c(O)c(OC(=O)c2cc(O)c(O)c(O)c2)c1)c1cc(O)c(O)c(OC(=O)c2cc(O)c(O)c(O)c2)c1`, the activity, negative = cell killing in assay [1] (setting [5]) is -14.4%. The Potency in assay [1] (tumour line A) was 15.8 µM (active); in assay [1] (tumour line B), 22.4 µM (active); in assay [1] (tumour line D) it was 17.8 µM (active).

Turning to `O=C1NCCN1c1ncc([N+](=O)[O-])s1`, the activity, negative = cell killing in assay [1] (setting [7]) is -26.4%; in assay [1] (setting [8]) it was -0.147%; in assay [1] (setting [9]) it was -24%; in assay [1] (setting [10]), -10.3%.

Regarding `N#Cc1ccc2c(c1)N(CCCN1CCC(O)CC1)c1ccccc1S2`, the activity, negative = cell killing in assay [1] (setting [3]) is -29.3%; in assay [1] (setting [5]) it was 15.3%. For the same compound, in assay [1] (tumour line A), the Potency was 5.01 µM (active).

Regarding `CC(C)(C)c1ccc2c(S(=O)(=O)O)c(C(C)(C)C)ccc2c1`, the activity, negative = cell killing is 0.454% in assay [1] (setting [3]); 6.66% in assay [1] (setting [4]); -27.1% in assay [1] (setting [6]); -16.6% in assay [1] (setting [5]); -24.2% in assay [1] (at 91.6 µM (top of the series), tumour line B); -20.7% in assay [1] (at 91.6 µM (top of the series), tumour line D). Besides, in assay [1] (at 99.2 µM (top of the series), tumour line C), the activity, negative = cell killing was -7.16%.

Turning to `O=C(O)[C@H]1C(=CCO)O[C@H]2CC(=O)N12`, the activity, negative = cell killing in assay [1] (setting [3]) is -8.67%; in assay [1] (setting [4]), -21.6%; in assay [1] (setting [6]) it was -18.4%; in assay [1] (setting [5]) it was -12.5%.

For the compound `CC(=O)NCCCS(=O)(=O)O`, the activity, negative = cell killing in assay [1] (setting [3]) is -1.38%; in assay [1] (setting [4]) it was -1.99%; in assay [1] (setting [6]), -10.5%; in assay [1] (setting [5]) it was -6.16%.

Take `O=P(O)(O)OP(=O)(O)O`: the values for the activity, negative = cell killing in assay [1] (setting [3]), in assay [1] (setting [4]) and in assay [1] (setting [5]) were -12.9%, -11% and -5.23%, respectively.

In the case of `COc1cc(S(C)=O)ccc1-c1nc2ncccc2[nH]1` (stereo not drawn), the activity, negative = cell killing in assay [1] (setting [3]) was -1.29%; in assay [1] (setting [4]), -12%; in assay [1] (setting [5]) it was -12.6%.

Take `CCCCC(=O)O[C@H]1CC[C@H]2[C@@H]3CCc4cc(O)ccc4[C@H]3CC[C@]12C`: the activity, negative = cell killing in assay [1] (setting [3]) was -20.6%; in assay [1] (setting [5]), 8.7%. The Potency was 28.2 µM (active) in assay [1] (tumour line A) and 11.2 µM (active) in assay [1] (tumour line D).

For the compound `CN(C)C=Nc1c(I)cc(I)c(CCC(=O)O)c1I`, the activity, negative = cell killing in assay [1] (setting [3]) is -15.9%; in assay [1] (setting [4]), 6.53%; in assay [1] (setting [6]), -8.71%; in assay [1] (setting [5]) it was -9.66%.

As for `NC(N)=NCC1COc2ccccc2O1` (stereo not drawn), the activity, negative = cell killing in assay [1] (setting [3]) was -11.5%; in assay [1] (setting [4]), -28.1%. The Potency in assay [1] (tumour line A) is 35.5 µM (active).

Turning to `Cc1ccc(C(C)(C)c2ccc(C)cc2)cc1`, the activity, negative = cell killing was -5.24% in assay [1] (setting [3]), -1.07% in assay [1] (setting [4]) and -10.1% in assay [1] (setting [5]).

(Values after PubChem BioAssay (NCATS).)
